PubChem BioAssay AID463173 (ICCB-Longwood Screening Facility, Harvard Medical School, 2010)
In all, about 52,000 compounds went through this assay and about 1,700 (3.3%) were called active. This excerpt belongs to a sample that is enriched for actives. Unmarked numbers belong to inactive results. No stated cut-off is given here; in the data, active means survival mostly below about 52% (no sharp cut-off); inactive means mostly above about 56%.

Each molecule was assayed on Wild type (assay: growth inhibition of S. aureus wild type versus tarO mutant, primary screen, teichoic acid synthesis inhibitors, RN4220, OD600 (AID 463173)). Settings: S. aureus RN4220 wild type/DeltatarO growth, OD600, 18 h, active compounds read low, screened at 18.75 µg/mL (by protocol).

Row | Structure (SMILES) | survival
1 | Cc1ccc(Nc2c(-c3ccc(O)cc3)nc3cccc(C)n23)cc1 | 91%
2 | CCCc1nc2ccccc2c(NC(=O)CN(CC)CC)c1CC | 103%
3 | O=C(CC(c1cccs1)N1Cc2ccccc2C1=O)Nc1ccccc1F (stereo not drawn) | 73%
4 | CCCn1c2ccccc2c2cnn(CC(=O)NCC3CCN(Cc4ccc(F)cc4)CC3)c(=O)c21 | 74%
5 | CCCc1cc(=O)oc2cc(C)c3c(-c4ccccc4)c(C)oc3c12 | 0% (active)
6 | CC(C(=O)NCC1CCCO1)N(C(=O)c1snc(C(N)=O)c1N)c1cccc(F)c1 (stereo not drawn) | 101%
7 | COc1ccc2c(c1)c1c(c(=O)n(-c3ccc(F)c(Cl)c3)c(=O)n1Cc1cccc(C)c1)n2C | 71%
8 | CC(NC(=O)c1cc(-c2ccc(Cl)cc2)on1)c1ccccc1 (stereo not drawn) | 140%
9 | CCCC(=O)N(c1ccc2oc3c(c2c1)CCCC3)S(=O)(=O)c1cc(C)ccc1C | 61%
10 | Cc1nc(-c2ccccc2)sc1CCNS(=O)(=O)c1ccccc1 | 69%
11 | Cc1ccc2ncc(S(=O)(=O)c3ccccc3)c(N3CCCCC3C)c2c1 (stereo not drawn) | 0% (active)
12 | CCCNC(=O)CN1CCN(c2ccc(NC(=O)c3ccc(OC)cc3)cc2C(=O)O)CC1 | 87%
13 | Cc1cccc(-c2nc(CCNC(=O)c3ccc(Br)o3)cs2)c1 | 69%
14 | CC(C)OC(=O)CSc1nnc(-c2ccc(O)cc2)n1-c1ccccc1 | 116%
15 | COc1cccc(Cc2nc3ccccc3nc2SCC(=O)Nc2cc(OC)ccc2OC)c1 | 60%
16 | COc1cc(NC(=O)c2noc3c2CC(C(C)(C)C)CC3)cc(OC)c1OC (stereo not drawn) | 68%
17 | CC(C)(C)OC(=O)N1CCC(c2c(C(=O)NCCN3CCOCC3)cnn2-c2ccc(F)cc2)CC1 | 89%
18 | NC(=S)N/N=C/c1ccccc1OCC(=O)O | 96%
19 | Cc1ccc(NC(c2cccc(Cl)c2)c2nnc(-c3ccccc3)o2)cc1F (stereo not drawn) | 90%
20 | Cc1ccc2nc(Cl)c3cc(C(=O)NC4CCCCC4)sc3c2c1 | 76%
21 | COCc1c(Br)c(C)nc2sc3c(=O)n(-c4cccc(Br)c4)nnc3c12 | 87%
22 | O=C(Nc1nc2ccc(F)cc2s1)c1nc(S(=O)(=O)Cc2ccccc2)ncc1Cl | 27%
23 | Cc1ccc(C)c(N2CCN(CCCNC(=O)Nc3ccc(Cl)cc3)CC2)c1 | -6% (active)
24 | O=C1CC(c2ccccc2C(F)(F)F)c2c(c3ccccc3[nH]c2=O)O1 (stereo not drawn) | 69%
25 | Cc1cccc(Cn2c(COc3ccc(Cl)cc3)nc3ccccc32)c1 | 61%
26 | CCCCNC(=O)CN1C(=O)CSc2ccc(S(=O)(=O)N3CCC(C)CC3)cc21 | 92%
27 | CCC(=O)N1CCc2cc(Br)cc(S(=O)(=O)N3CCC(C(=O)Nc4ccc(OC)cc4)CC3)c21 | 0% (active)

Row | Structure (SMILES) | survival
28 | COc1ccccc1NC(=O)c1ccc(COc2ccc(C)c(C)c2)o1 | 0% (active)
29 | CC(C)C1N(c2ccccc2)CCN1c1ccccc1 | 110%
30 | Cc1c(C(=O)Nc2ccc(F)c(Cl)c2)oc2ccc(S(=O)(=O)N(C)C3CCCCC3)cc12 | 99%
31 | CC1CCN(c2nc3nonc3nc2Nc2ccc(F)cc2)CC1 | 103%
32 | Cc1ccccc1Cn1c(-c2cccs2)nc2ccccc21 | 26% (active)
33 | CCOc1ccc(NC(=O)NCCc2c(C)nn(C)c2C)cc1 | 60%
34 | O=C(NCCc1ccc(Cl)cc1)C(=O)NCC(c1ccco1)S(=O)(=O)c1cccs1 (stereo not drawn) | -3% (active)
35 | Cc1cn2c(=O)c(S(=O)(=O)NCCc3ccc(Cl)cc3)c(C)nc2s1 | 88%
36 | COc1ccc(-c2cc(C(F)(F)F)nc(SCC(=O)N3CCC(C)CC3)n2)cc1 | 55%
37 | CCC1CN(C(=O)N2CCC(C(=O)NCc3cccc(OC)c3OC)CC2)c2cc(C)ccc2O1 (stereo not drawn) | 106%
38 | CC1=C(C(=O)NCCc2ccc(Cl)cc2)C2(CCCCC2)OC1=O | 73%
39 | Cc1cc(Cl)ccc1NC(=O)CCCn1nc(C)c2c(C)n(-c3ccccc3)nc2c1=O | 118%
40 | CCOc1ccc2nc(NCCCNC(=O)C3CCCO3)c(C#N)cc2c1 (stereo not drawn) | 105%
41 | CCOc1ccc(CNC(=O)c2cnc3sc(N(CC)CC)nn3c2=O)cc1 | 75%
42 | CCOC(=O)c1cnc2ccc(C(=O)OC)cc2c1Nc1ccccc1CC | -1% (active)
43 | CN(C)CCNC(=O)c1ccc(Cn2c(=O)c3cccn3c3cccnc32)cc1 | 89%
44 | CCc1ccc(NC(=O)Cn2c(=O)ccc3cc(S(=O)(=O)N4CCCC4)ccc32)cc1 | 148%
45 | COc1ccc(F)cc1S(=O)(=O)Nc1cccc(-c2ccc(N3CCC(C)CC3)nn2)c1 | 129%
46 | CCC(Oc1ccccc1-c1nnc(-c2ccccc2)o1)C(=O)Nc1ccc(C(C)=O)cc1 (stereo not drawn) | 118%
47 | CCc1ccccc1N1CC(c2nc3ccccc3n2CCOc2ccc(Cl)c(C)c2)CC1=O (stereo not drawn) | 2% (active)
48 | Cc1ccccc1CN1c2ccccc2S(=O)(=O)c2ccccc21 | 73%
49 | CCS(=O)(=O)c1ccccc1C(=O)Nc1ccc(-c2nc3ccccc3s2)cc1 | 77%
50 | Cc1ccc(Nc2c3c(nc4nncn24)CCC3)cc1C | 76%
51 | Cc1ccc(C)n1-c1c(C(=O)NCC(C)c2ccccc2)sc2ncccc12 (stereo not drawn) | 73%
52 | CCc1ccc(NS(=O)(=O)c2ccc(C(=O)N(C)C)s2)cc1 | 64%
53 | CC1=C(C(=O)NCc2cccc(F)c2)C2(CCCCC2)OC1=O | 10% (active)
